Measured values: PubChem BioAssay AID1159580 (chemical genetic matrix, 2015)
The campaign covered roughly 5,500 compounds. About 2,000 (36%) were called active. Another 18% or so got no clear call; they are omitted. No stated cut-off is given here; in the data, active means normalized growth mostly below about 0.91 (no sharp cut-off); inconclusive means no clear call, values can overlap the other calls; inactive means mostly above about 0.92. The list shows a part of the results.

Assay: chemical genetic growth profiling, strain panel (AID 1159580);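 further: tested at 20 µM; growth read once vehicle control cultures reached saturation at 30 °C; 1 = growth at the plate median or of vehicle wells; lower values mean less growth of the strain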
Conditions: S. cerevisiae deletion strains, growth OD
[1] = locus YAL040C, strain CLN3, active compounds read low
[2] = locus YCL061C, strain MRC1 (second series), active compounds read low
[3] = locus YDR363W, strain ESC2, active compounds read low
[4] = locus YER002W, strain NOP16, active compounds read low
[5] = locus YJR075W, strain HOC1, active compounds read low
[6] = locus YNL153C, strain GIM3, active compounds read low
[7] = locus YNL175C, strain NOP13, active compounds read low
[8] = locus YNL197C, strain WHI3, active compounds read low
[9] = locus YNL224C, strain SQS1, active compounds read low
[10] = locus YNL322C, strain KRE1, active compounds read low
[11] = locus YOR083W, strain WHI5 (second series), active compounds read low
[12] = locus YPL055C, strain LGE1, active compounds read low

Measured: normalized growth

N[C@H]1CONC1=O
inactive: locus YAL013W, strain DEP1, active compounds read low 1.01 | [1] 1.08 | [2] 0.995 | [3] 0.995 | [4] 0.988 | [5] 1.02 | [6] 0.955 | [7] 0.986 | [8] 1.02 | [9] 0.994 | [10] 1.01 | [11] 0.993 | [12] 0.992

N=C(N)SCCc1cnc[nH]1
inactive: [1] 0.985 | [2] 0.988 | [3] 1.01 | [4] 1.02 | [5] 0.998 | locus YMR263W, strain SAP30, active compounds read low 0.979 | locus YNL128W, strain TEP1, active compounds read low 0.995 | [6] 0.972 | [7] 0.992 | [8] 0.98 | [9] 0.991 | [10] 0.979 | [11] 0.988 | [12] 1
